Experiment [1] addresses Thyrotropin-releasing hormone receptor (Homo sapiens) (UniProt P34981). In words: qHTS assay to identify small molecule agonists of the thyrotropin-releasing hormone receptor (TRHR) signaling pathway (AID 1346891; calls by dose curve;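 further: HEK293 cells expressing TRHR with calcium dye readout; series mostly up to about 58 µM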). In a few lines:
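Kinetic fluorescence (3 min, 1 s intervals) reported intracellular calcium after compound transfer onto TRHR-Hek293 cells pre-loaded with dye for 2 h at 37 °C.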

Experiment [2] in a line: Human pregnane X receptor (PXR) small molecule agonists, qHTS cell viability counter screen (AID 1346977). Further: nearly all actives have a fitted effect of over 50% in size. In a few lines:
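HepG2 cells stably carrying the PXR-Luc reporter are cultured with 5% charcoal-stripped FBS and treated with compounds for 24hr. CellTiter-Fluor is added at 23hr and fluorescence is read after 1hr.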

Experiment [3] can be described thus: Caspase-3/7 induction in HepG2 cells by small molecules, qHTS assay (AID 1346978). Further: nearly all actives have a fitted effect of over 15% in size. In a few lines:
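Wild-type HepG2 cells, 2,000/well, settled 5 hr at 37 C and 5% CO2, then compound-treated for 17 hr; caspase-3/7 activity read by luminescent Caspase-Glo 3/7 after 30 min at room temperature.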
(In qHTS, concentration-response curves come from the screen itself.)

A short description of experiment [4]: Caspase-3/7 induction in CHO-K1 cells by small molecules, qHTS cell viability counter screen (AID 1346979). Further: nearly all actives have a fitted effect of over 35% in size. In a few lines:
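Seeding: 1,500 CHO-K1 cells/well. Rest: 5hr, 37C. Treatment: compounds in DMSO, 16hr. Read: CellTiter-Fluor, 1hr, fluorescence.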

Experiment [5] in a line: Caspase-3/7 induction in CHO-K1 cells by small molecules, qHTS assay (AID 1346980). Further: nearly all actives have a fitted effect of over 15% in size. In a few lines:
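Wild-type CHO-K1 cells exposed to compounds for 17hr at 37 C, 5% CO2. Caspase-3/7 activity then measured by Caspase-Glo 3/7 luminescence after 30min at room temperature.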

A short description of experiment [6]: Caspase-3/7 induction in HepG2 cells by small molecules, qHTS cell viability counter screen (AID 1346981). Further: series mostly up to about 92 µM; nearly all actives have a fitted effect of over 30% in size. In a few lines:
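Wild-type HepG2 cells (2,000/well) were allowed to settle for 5 hr at 37 C, 5% CO2, then dosed with compounds in DMSO by pin transfer. After 16 hr at 37 C, CellTiter-Fluor was added and fluorescence read 1 hr later.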

Experiment [7] concerns the target Nuclear receptor subfamily 1 group I member 2 (Homo sapiens) (UniProt O75469). The experiment in a line: Human pregnane X receptor (PXR) small molecule agonists, qHTS assay (AID 1346982). Further: nearly all actives have a fitted effect of over 35% in size. Further: potency means the concentration at half of the fitted maximal effect. In a few lines:
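PXR-Luc HepG2 cells (CYP3A4 promoter-driven luciferase) were seeded in medium with 5% charcoal-stripped FBS, left 5 hr at 37 C, then exposed to compounds in DMSO for 24 hr. Luminescence was read after ONE-Glo addition.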

Experiment [8] concerns the target Cytochrome P450 2D6 (Homo sapiens) (UniProt P10635). In words: Cytochrome P450 Family 2 Subfamily D Member 6 (CYP2D6) small molecule antagonists: luciferase reporter qHTS assay (AID 1671196). Further: series mostly up to about 120 µM; nearly all actives have a fitted effect of over 50% in size. An outline of the steps:
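CYP2D6 enzyme–substrate mix was held with compound for 10 min at room temperature, then NADPH regeneration solution was added and the reaction ran 1 h at room temperature. Luciferin product was detected by luminescence after 20 min with detection reagent.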
(Reporter assays use an easily measured gene product as a stand-in for the process of interest.)

The target of experiment [9] is Cytochrome P450 2C19 (Homo sapiens) (UniProt P33261). In words: Cytochrome P450 Family 2 Subfamily C Member 19 (CYP2C19) small molecule antagonists: luciferase reporter qHTS assay (AID 1671197). Further: nearly all actives have a fitted effect of over 65% in size. Further: potency means the concentration at half of the fitted maximal effect. In a few lines: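 Luminescent readout of CYP2C19 activity: luciferin product detected 20 min after adding detection reagent. Before that, compound and enzyme-substrate mix preincubated 10 min at room temperature; NADPH-regenerating system started a 1 h, 37C reaction. Ketoconazole as positive control.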

In experiment [10] the target is Cytochrome P450 2C9 (Homo sapiens) (UniProt P11712). The experiment in a line: Cytochrome P450 Family 2 Subfamily C Member 9 (CYP2C9) small molecule antagonists: luciferase reporter qHTS assay (AID 1671198). Further: nearly all actives have a fitted effect of over 50% in size. Further: potency means the concentration at half of the fitted maximal effect. An outline of the steps: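 P450-Glo proluciferin substrate with CYP2C9 enzyme; 10 min RT preincubation, then NADPH regeneration 1 h at 37C; luciferin detection reagent 20 min RT, luminescence in relative luminescence units.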

Experiment [11] deals with Voltage-gated inwardly rectifying potassium channel KCNH2 (Homo sapiens) (UniProt Q12809). The experiment in a line: Human Ether-a-go-go-Related Gene (hERG) channel small molecule antagonists: fluorescence cell-based qHTS assay (AID 1671200).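 Further: hERG-expressing U2OS cells given a thallium stimulus after FluxOR II dye loading; series mostly up to about 77 µM; nearly all actives have a fitted effect of over 50% in size.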 An outline of the steps: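 First, 1000 cells per well are seeded and cultured overnight at 37 C. Next, FluxOR II dye is loaded for 1 h at room temperature, protected from light. After 10 more minutes, stimulus is added and fluorescence is read.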
In general terms: The hERG channel carries a current that helps repolarise heart muscle cells.

Experiment [12] concerns the target Cytochrome P450 3A4 (Homo sapiens) (UniProt P08684). In words: Cytochrome P450 Family 3 Subfamily A Member 4 (CYP3A4) small molecule antagonists: luciferase reporter qHTS assay (AID 1671201). In a few lines:
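Enzyme and proluciferin substrate are mixed with test chemicals for 10 min, then NADPH regeneration system drives turnover for 1 h at room temperature. A detection reagent halts the reaction; luminescence after 20 min gives relative activity.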

Experiment [13] deals with Cytochrome P450 1A2 (Homo sapiens) (UniProt P05177). In words: Cytochrome P450 Family 1 Subfamily A Member 2 (CYP1A2) small molecule antagonists: luciferase reporter qHTS assay (AID 1671199). An outline of the steps: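 Human CYP1A2 activity measured with a P450-Glo proluciferin substrate; compounds in DMSO preincubated 10 min at room temperature with enzyme-substrate mix, then NADPH regeneration system added for 1 h. Luciferin detection reagent, 20 min, luminescence read.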

A number with no mark means an inactive call. Records with an inconclusive call do not appear. The source made the active and inactive calls. Unless noted, the call rests on the fitted dose curve; in most records, active means well fitted curve in the direction sought with a large enough effect in the repeat runs; inconclusive means weak or mixed curves; inactive means no such curve, though single readings can be large; an effect the other way counts as inactive or inconclusive.

Chain of Cytochrome P450 2D6 (Homo sapiens) (P10635 whole entry, looked up): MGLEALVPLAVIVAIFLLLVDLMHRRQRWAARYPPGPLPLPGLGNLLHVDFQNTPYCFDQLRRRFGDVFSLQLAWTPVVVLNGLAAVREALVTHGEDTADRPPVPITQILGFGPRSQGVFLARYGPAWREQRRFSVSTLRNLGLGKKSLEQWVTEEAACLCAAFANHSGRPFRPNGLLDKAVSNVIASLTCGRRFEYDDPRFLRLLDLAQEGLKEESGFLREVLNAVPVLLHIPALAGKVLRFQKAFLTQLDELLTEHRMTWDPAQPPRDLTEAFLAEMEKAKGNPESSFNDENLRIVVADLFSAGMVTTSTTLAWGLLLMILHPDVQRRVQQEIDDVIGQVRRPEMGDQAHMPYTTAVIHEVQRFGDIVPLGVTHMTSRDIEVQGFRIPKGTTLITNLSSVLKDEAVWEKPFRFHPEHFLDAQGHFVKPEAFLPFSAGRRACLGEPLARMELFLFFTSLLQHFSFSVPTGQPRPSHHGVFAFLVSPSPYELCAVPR
Chain of Cytochrome P450 2C9 (Homo sapiens) (P11712 whole entry, looked up): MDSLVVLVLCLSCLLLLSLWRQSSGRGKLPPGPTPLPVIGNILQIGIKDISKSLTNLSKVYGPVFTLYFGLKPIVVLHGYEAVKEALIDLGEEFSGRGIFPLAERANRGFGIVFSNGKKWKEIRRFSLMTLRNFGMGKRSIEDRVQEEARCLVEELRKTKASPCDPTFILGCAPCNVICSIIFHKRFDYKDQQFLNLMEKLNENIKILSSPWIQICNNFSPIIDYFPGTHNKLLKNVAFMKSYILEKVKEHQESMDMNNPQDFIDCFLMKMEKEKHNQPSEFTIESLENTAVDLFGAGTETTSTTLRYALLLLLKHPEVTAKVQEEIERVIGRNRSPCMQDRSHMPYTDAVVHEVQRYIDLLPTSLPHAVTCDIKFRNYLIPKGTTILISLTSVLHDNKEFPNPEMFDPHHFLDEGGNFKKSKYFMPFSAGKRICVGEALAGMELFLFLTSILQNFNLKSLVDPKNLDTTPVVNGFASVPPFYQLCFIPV
Chain of Cytochrome P450 1A2 (Homo sapiens) (P05177 whole entry, looked up): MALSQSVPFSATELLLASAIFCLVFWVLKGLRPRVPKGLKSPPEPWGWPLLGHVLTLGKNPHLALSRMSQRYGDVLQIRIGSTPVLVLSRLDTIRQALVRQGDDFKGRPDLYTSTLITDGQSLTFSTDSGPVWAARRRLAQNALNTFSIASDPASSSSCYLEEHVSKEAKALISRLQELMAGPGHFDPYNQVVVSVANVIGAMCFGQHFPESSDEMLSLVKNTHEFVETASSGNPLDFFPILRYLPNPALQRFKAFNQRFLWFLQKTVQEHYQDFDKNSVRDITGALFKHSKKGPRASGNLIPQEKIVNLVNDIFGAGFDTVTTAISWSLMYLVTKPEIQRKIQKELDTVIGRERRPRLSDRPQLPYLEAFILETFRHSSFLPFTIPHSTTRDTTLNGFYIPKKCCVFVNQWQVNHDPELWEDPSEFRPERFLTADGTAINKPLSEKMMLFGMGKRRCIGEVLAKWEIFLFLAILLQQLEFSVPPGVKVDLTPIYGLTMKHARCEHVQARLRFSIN
Chain of Cytochrome P450 3A4 (Homo sapiens) (P08684 whole entry, looked up): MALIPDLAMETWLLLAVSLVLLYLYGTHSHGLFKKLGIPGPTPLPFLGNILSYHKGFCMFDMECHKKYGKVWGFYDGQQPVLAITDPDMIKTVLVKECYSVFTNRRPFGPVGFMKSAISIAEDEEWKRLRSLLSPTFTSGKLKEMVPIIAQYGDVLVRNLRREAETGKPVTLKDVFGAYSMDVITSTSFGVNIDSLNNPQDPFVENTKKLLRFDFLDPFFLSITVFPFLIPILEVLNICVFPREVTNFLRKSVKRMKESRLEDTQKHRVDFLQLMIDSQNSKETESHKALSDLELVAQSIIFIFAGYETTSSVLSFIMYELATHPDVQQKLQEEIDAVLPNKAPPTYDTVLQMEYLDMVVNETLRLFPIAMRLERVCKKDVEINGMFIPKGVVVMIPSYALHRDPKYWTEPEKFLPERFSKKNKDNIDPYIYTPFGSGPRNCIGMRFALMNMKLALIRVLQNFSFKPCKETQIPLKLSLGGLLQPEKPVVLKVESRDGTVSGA
Chain of Cytochrome P450 2C19 (Homo sapiens) (P33261 whole entry, looked up): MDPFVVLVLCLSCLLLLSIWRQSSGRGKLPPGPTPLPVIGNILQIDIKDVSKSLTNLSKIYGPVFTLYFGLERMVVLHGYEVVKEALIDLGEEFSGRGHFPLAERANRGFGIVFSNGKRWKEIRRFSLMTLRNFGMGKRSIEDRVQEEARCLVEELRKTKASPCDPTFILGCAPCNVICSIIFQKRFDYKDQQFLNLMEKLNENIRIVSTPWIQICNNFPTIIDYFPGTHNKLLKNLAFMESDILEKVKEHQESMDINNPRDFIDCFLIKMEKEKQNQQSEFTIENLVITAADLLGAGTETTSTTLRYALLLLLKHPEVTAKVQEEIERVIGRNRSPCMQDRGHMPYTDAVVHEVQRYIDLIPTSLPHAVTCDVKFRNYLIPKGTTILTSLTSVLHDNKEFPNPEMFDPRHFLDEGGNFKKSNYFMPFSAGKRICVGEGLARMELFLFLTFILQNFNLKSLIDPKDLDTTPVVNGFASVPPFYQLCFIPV
Chain of Nuclear receptor subfamily 1 group I member 2 (Homo sapiens) (O75469 whole entry, looked up): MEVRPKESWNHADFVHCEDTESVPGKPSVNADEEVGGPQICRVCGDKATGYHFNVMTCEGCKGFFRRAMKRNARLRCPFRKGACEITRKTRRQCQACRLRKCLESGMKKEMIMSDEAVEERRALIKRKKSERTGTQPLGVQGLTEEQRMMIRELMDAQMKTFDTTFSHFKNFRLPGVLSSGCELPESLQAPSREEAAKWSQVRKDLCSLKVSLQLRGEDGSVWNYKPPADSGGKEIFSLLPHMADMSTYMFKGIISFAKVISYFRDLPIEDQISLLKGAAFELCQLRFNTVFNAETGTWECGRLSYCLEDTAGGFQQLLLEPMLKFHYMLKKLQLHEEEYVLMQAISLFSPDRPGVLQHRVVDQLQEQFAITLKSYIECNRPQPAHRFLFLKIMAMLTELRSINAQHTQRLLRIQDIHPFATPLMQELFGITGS
Chain of Thyrotropin-releasing hormone receptor (Homo sapiens) (P34981 whole entry, looked up): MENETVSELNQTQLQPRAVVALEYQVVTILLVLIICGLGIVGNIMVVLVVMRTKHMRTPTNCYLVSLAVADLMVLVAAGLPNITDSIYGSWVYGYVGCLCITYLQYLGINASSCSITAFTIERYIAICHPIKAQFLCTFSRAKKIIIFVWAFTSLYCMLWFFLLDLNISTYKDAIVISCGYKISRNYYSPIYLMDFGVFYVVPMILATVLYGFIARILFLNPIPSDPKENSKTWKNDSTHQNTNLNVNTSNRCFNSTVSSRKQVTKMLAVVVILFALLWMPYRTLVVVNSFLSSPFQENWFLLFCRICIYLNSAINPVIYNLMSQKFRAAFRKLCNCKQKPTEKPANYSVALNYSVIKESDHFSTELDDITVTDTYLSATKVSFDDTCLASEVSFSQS
Chain of Voltage-gated inwardly rectifying potassium channel KCNH2 (Homo sapiens) (Q12809 whole entry, looked up): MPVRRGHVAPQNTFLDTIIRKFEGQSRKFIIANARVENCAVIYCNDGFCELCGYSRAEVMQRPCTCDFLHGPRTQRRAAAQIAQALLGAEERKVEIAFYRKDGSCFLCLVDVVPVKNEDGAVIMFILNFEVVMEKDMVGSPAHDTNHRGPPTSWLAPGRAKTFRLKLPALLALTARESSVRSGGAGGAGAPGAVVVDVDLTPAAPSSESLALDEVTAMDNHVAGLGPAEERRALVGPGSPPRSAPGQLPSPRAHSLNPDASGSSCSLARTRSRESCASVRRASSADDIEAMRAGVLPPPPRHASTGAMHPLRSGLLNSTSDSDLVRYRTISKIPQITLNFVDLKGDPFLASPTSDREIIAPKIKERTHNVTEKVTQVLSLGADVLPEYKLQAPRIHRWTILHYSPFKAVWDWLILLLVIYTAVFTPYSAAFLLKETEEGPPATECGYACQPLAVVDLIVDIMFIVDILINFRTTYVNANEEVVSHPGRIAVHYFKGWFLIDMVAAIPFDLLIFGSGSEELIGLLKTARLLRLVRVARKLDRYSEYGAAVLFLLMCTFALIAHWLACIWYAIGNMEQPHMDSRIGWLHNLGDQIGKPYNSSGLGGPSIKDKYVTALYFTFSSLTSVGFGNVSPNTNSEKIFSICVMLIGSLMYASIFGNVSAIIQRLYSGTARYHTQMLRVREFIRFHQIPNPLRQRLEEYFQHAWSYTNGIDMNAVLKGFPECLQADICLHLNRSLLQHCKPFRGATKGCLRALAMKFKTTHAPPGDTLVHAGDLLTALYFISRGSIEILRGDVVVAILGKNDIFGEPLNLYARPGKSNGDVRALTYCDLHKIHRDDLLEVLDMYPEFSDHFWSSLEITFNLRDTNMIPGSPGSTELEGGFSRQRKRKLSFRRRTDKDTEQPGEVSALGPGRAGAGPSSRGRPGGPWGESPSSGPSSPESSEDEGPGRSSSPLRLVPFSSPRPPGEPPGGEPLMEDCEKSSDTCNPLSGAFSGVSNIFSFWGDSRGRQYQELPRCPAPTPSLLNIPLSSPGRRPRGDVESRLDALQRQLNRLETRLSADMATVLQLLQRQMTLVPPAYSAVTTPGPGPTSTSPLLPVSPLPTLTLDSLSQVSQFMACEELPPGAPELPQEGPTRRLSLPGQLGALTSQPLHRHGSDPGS

Consider `CC(C)=CC(=O)O`, for which the compound was called inactive in experiment [1], in experiment [3], in [5] and in experiment [6]. Further, the Potency result in experiment [2], in [4], in [7], in experiment [8], in experiment [9] and in experiment [10] was “inactive” each time.
On to `CC(C)(C)N(CCO)CCO`, for which the outcome in experiment [1], in experiment [3], in experiment [5] and in experiment [6] was inactive. For the same compound, the Potency result in [2], in [4], in experiment [8], in experiment [9], in experiment [10] and in [11] was “inactive” each time. Also, the Potency result in experiment [12] is “inactive”. The Potency in [7] was 63.1 µM (active).
`CC1(C)OC(=O)Nc2ccc(Br)cc21`: the outcome in [1], in experiment [3], in [5] and in [6] was inactive. The Potency result in experiment [2], in experiment [4], in experiment [8] and in experiment [11] was “inactive” each time. Also, the Potency in experiment [7] is 23.7 µM (active); in experiment [9], 17.4 µM (active).
Take `CC(=O)CCc1ccc(O)cc1`: the compound was called inactive in experiment [1], in experiment [3], in experiment [5] and in experiment [6]. Also, the Potency result in experiment [2], in experiment [4], in experiment [7], in [10], in experiment [13] and in experiment [11] was “inactive” in each case. Moreover, the Potency entry in experiment [12] was “inactive”. In addition, the Potency in [9] is 20 µM (active).
In the case of `Cc1ccccc1Br`, the outcome in experiment [1], in experiment [3], in experiment [5] and in experiment [6] was inactive. The Potency result in experiment [2], in experiment [4], in experiment [7] and in experiment [11] was “inactive” each time. Moreover, the Potency in experiment [9] is 79.1 µM (active).
Regarding `CC(=O)OC(C)(C)C`, the compound was classed as inactive in experiment [1], in experiment [3], in [5] and in experiment [6]. Moreover, the Potency entry in experiment [2], in [4], in experiment [7], in experiment [9], in experiment [10] and in experiment [13] was “inactive” throughout. The Potency result in experiment [11] and in experiment [12] was “inactive” each time.
`C1C2OC2C2C1C1CC2C2OC12` (stereo not given): the compound was called inactive in [1], in experiment [3], in experiment [5] and in experiment [6]. The Potency result in [2], in experiment [4], in experiment [7], in experiment [8], in experiment [13] and in [11] was “inactive” in each case. Further, the Potency result in experiment [12] was “inactive”. For the same compound, the Potency in [9] was 40.1 µM (active).
In the case of `CCCCCCC(=O)OCC`, the compound was classed as inactive in experiment [1], in experiment [3], in [5] and in [6]. The Potency entry in [2], in experiment [4], in experiment [7], in experiment [8], in experiment [13] and in [12] was “inactive” in each case. Also, in [10], the Potency was 71 µM (active).
Take `CCC(C)OC(=O)N1CCCCC1CCO` (stereo not given): the outcome in experiment [1], in experiment [3], in experiment [5] and in [6] was inactive. For the same compound, the Potency result in [2], in [4], in experiment [7], in experiment [8] and in experiment [12] was “inactive” in each case. Also, the figures for the Potency in experiment [9] and in experiment [10] were 35.6 µM (active) and 79.6 µM (active), respectively.
Regarding `OCC(O)[C@@H](O)[C@H](O)[C@H](O)CO[C@H]1O[C@H](CO)[C@@H](O)[C@H](O)[C@H]1O` (stereo not given in full), the compound was classed as inactive in experiment [1], in experiment [3], in [5] and in experiment [6]. The Potency result in experiment [2], in [4], in experiment [7], in experiment [8], in [11] and in experiment [12] was “inactive” throughout. In addition, the Potency in experiment [9] is 19.9 µM (active).

The record behind these values is PubChem BioAssay (Tox21).
